Assay results reported in PubChem BioAssay AID1159580 (chemical genetic matrix, 2015).
The whole screen tested about 5,500 compounds, of which about 2,000 (36%) were called active. Inconclusive results (about 18%) are left out. Cut-off read from the data, not from the text of the source: active = normalized growth mostly below about 0.91 (no sharp cut-off); inconclusive = no clear call, values can overlap the other calls; inactive = mostly above about 0.92. The list shows a part of the results.

Assay: chemical genetic growth profiling, strain panel (AID 1159580);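 note: tested at 20 µM; growth read once vehicle control cultures reached saturation at 30 °C; 1 = growth at the plate median or of vehicle wells; lower values mean less growth of the strain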
Conditions: growth OD
[1] = S. cerevisiae deletion strains, locus YAL013W, strain DEP1, active compounds read low
[2] = S. cerevisiae deletion strains, locus YDR150W, strain NUM1, active compounds read low
[3] = S. cerevisiae deletion strains, locus YJR075W, strain HOC1, active compounds read low
[4] = S. cerevisiae deletion strains, locus YMR263W, strain SAP30, active compounds read low
[5] = S. cerevisiae deletion strains, locus YNL153C, strain GIM3, active compounds read low
[6] = S. cerevisiae deletion strains, locus YPL241C, strain CIN2, active compounds read low

Measured: normalized growth

CC1Cc2cc3c(cc2C(c2ccc(N)cc2)=NN1)OCO3 (centres undefined)
inactive: [1] 0.958 | S. cerevisiae deletion strains, locus YAL040C, strain CLN3, active compounds read low 0.946 | S. cerevisiae deletion strains, locus YCL061C, strain MRC1 (second series), active compounds read low 0.991 | [2] 0.995 | S. cerevisiae deletion strains, locus YDR363W, strain ESC2, active compounds read low 0.989 | S. cerevisiae deletion strains, locus YER002W, strain NOP16, active compounds read low 0.991 | [3] 0.97 | [4] 0.982 | [5] 0.979 | S. cerevisiae deletion strains, locus YNL175C, strain NOP13, active compounds read low 0.996 | S. cerevisiae deletion strains, locus YNL197C, strain WHI3, active compounds read low 0.999 | S. cerevisiae deletion strains, locus YNL224C, strain SQS1, active compounds read low 0.996 | [6] 0.986

CCCSP(=O)(OCC)SCCC
inactive: [1] 1.01 | S. cerevisiae deletion strains, locus YBR021W, strain FUR4, active compounds read low 1 | S. cerevisiae deletion strains, locus YBR229C, strain ROT2, active compounds read low 1.02 | S. cerevisiae deletion strains, locus YCL029C, strain bik1, active compounds read low 0.988 | S. cerevisiae deletion strains, locus YDL035C, strain GPR1, active compounds read low 1.02 | S. cerevisiae deletion strains, locus YDL074C, strain BRE1, active compounds read low 1.07 | S. cerevisiae deletion strains, locus YDL101C, strain DUN1, active compounds read low 1.02 | S. cerevisiae deletion strains, locus YDL134C, strain PPH21, active compounds read low 1.02 | S. cerevisiae deletion strains, locus YDL185W, strain tfp1, active compounds read low 0.984 | S. cerevisiae deletion strains, locus YDL192W, strain arf1, active compounds read low 0.988 | S. cerevisiae deletion strains, locus YDR101C, strain arx1, active compounds read low 0.99 | [2] 1.02 | S. cerevisiae deletion strains, locus YDR162C, strain NBP2, active compounds read low 1.02 | S. cerevisiae deletion strains, locus YDR318W, strain mcm21, active compounds read low 0.995 | S. cerevisiae deletion strains, locus YDR388W, active compounds read low 0.995 | S. cerevisiae deletion strains, locus YDR502C, strain sam2, active compounds read low 0.996 | S. cerevisiae deletion strains, locus YEL061C, strain CIN8, active compounds read low 1.02 | S. cerevisiae deletion strains, locus YER110C, active compounds read low 0.983 | S. cerevisiae deletion strains, locus YER155C, strain BEM2, active compounds read low 1.03 | S. cerevisiae deletion strains, locus YER167W, strain BCK2, active compounds read low 0.994 | S. cerevisiae deletion strains, locus YGL078C, strain dbp3, active compounds read low 0.964 | S. cerevisiae deletion strains, locus YGL086W, strain mad1, active compounds read low 0.994 | S. cerevisiae deletion strains, locus YGL248W, strain PDE1, active compounds read low 1.03 | S. cerevisiae deletion strains, locus YGR078C, strain PAC10, active compounds read low 1.02 | S. cerevisiae deletion strains, locus YGR135W, strain pre9, active compounds read low 0.98 | S. cerevisiae deletion strains, locus YGR229C, strain SMI1, active compounds read low 1.03 | S. cerevisiae deletion strains, locus YGR252W, strain gcn5, active compounds read low 0.927 | S. cerevisiae deletion strains, locus YHR030C, strain SLT2, active compounds read low 1.02 | S. cerevisiae deletion strains, locus YHR079C, strain IRE1 (second series), active compounds read low 0.982 | S. cerevisiae deletion strains, locus YHR094C, strain hxt1, active compounds read low 0.978 | S. cerevisiae deletion strains, locus YHR129C, strain ARP1, active compounds read low 1.02 | S. cerevisiae deletion strains, locus YHR200W, strain rpn10, active compounds read low 0.982 | S. cerevisiae deletion strains, locus YIL066C, strain RNR3, active compounds read low 1.03 | S. cerevisiae deletion strains, locus YIL073C, strain SPO22, active compounds read low 0.996 | S. cerevisiae deletion strains, locus YIL125W, strain kgd1, active compounds read low 0.987 | S. cerevisiae deletion strains, locus YIR030C, strain dcg1, active compounds read low 0.976 | S. cerevisiae deletion strains, locus YJL095W, strain BCK1, active compounds read low 1.04 | S. cerevisiae deletion strains, locus YJL134W, strain LCB3, active compounds read low 1.01 | S. cerevisiae deletion strains, locus YJL168C, strain set2, active compounds read low 0.981 | S. cerevisiae deletion strains, locus YJL187C, strain SWE1 (second series), active compounds read low 1.01 | S. cerevisiae deletion strains, locus YJR043C, strain POL32, active compounds read low 1.02 | [3] 1.03 | S. cerevisiae deletion strains, locus YKL009W, strain mrt4, active compounds read low 1.01 | S. cerevisiae deletion strains, locus YKL068W, active compounds read low 0.996 | S. cerevisiae deletion strains, locus YKL085W, strain MDH1 (second series), active compounds read low 0.99 | S. cerevisiae deletion strains, locus YKL085W, strain MDH1, active compounds read low 0.99 | S. cerevisiae deletion strains, locus YKL190W, strain CNB1, active compounds read low 1 | S. cerevisiae deletion strains, locus YKR001C, strain vps1, active compounds read low 0.982 | S. cerevisiae deletion strains, locus YLR039C, strain RIC1, active compounds read low 1.02 | S. cerevisiae deletion strains, locus YLR058C, strain SHM2, active compounds read low 1.01 | S. cerevisiae deletion strains, locus YLR102C, strain apc9, active compounds read low 0.977 | S. cerevisiae deletion strains, locus YLR262C, strain YPT6, active compounds read low 1.02 | S. cerevisiae deletion strains, locus YLR268W, strain sec22, active compounds read low 0.994 | S. cerevisiae deletion strains, locus YLR330W, strain CHS5, active compounds read low 1.02 | S. cerevisiae deletion strains, locus YLR342W, strain FKS1 (second series), active compounds read low 0.995 | S. cerevisiae deletion strains, locus YLR371W, strain rom2, active compounds read low 0.981 | S. cerevisiae deletion strains, locus YLR418C, strain cdc73, active compounds read low 0.999 | S. cerevisiae deletion strains, locus YML016C, strain PPZ1, active compounds read low 1.02 | S. cerevisiae deletion strains, locus YML032C, strain rad52, active compounds read low 0.983 | S. cerevisiae deletion strains, locus YML124C, strain tub3, active compounds read low 0.989 | S. cerevisiae deletion strains, locus YMR078C, strain ctf18, active compounds read low 0.983 | S. cerevisiae deletion strains, locus YMR223W, strain ubp8, active compounds read low 0.974 | [4] 1.03 | S. cerevisiae deletion strains, locus YMR307W, strain GAS1, active compounds read low 1.01 | S. cerevisiae deletion strains, locus YNL067W, strain RPL9B, active compounds read low 1.02 | S. cerevisiae deletion strains, locus YNL128W, strain TEP1, active compounds read low 1.03 | [5] 1.02 | S. cerevisiae deletion strains, locus YNL233W, strain BNI4, active compounds read low 1.01 | S. cerevisiae deletion strains, locus YNL250W, strain rad50, active compounds read low 0.984 | S. cerevisiae deletion strains, locus YNL271C, strain bni1, active compounds read low 0.974 | S. cerevisiae deletion strains, locus YNL298W, strain CLA4, active compounds read low 0.977 | S. cerevisiae deletion strains, locus YNL307C, strain MCK1, active compounds read low 0.979 | S. cerevisiae deletion strains, locus YNL322C, strain KRE1, active compounds read low 1.01 | S. cerevisiae deletion strains, locus YNR052C, strain pop2, active compounds read low 0.971 | S. cerevisiae deletion strains, locus YOL006C, strain TOP1, active compounds read low 1.05 | S. cerevisiae deletion strains, locus YOL012C, strain htz1 0.903 | S. cerevisiae deletion strains, locus YOL147C, strain pex11, active compounds read low 0.991 | S. cerevisiae deletion strains, locus YOR061W, strain CKA2, active compounds read low 1.01 | S. cerevisiae deletion strains, locus YOR069W, strain VPS5, active compounds read low 1.01 | S. cerevisiae deletion strains, locus YOR136W, strain idh2, active compounds read low 0.998 | S. cerevisiae deletion strains, locus YOR144C, strain elg1, active compounds read low 0.999 | S. cerevisiae deletion strains, locus YOR184W, strain ser1, active compounds read low 0.975 | S. cerevisiae deletion strains, locus YOR316C, strain cot1, active compounds read low 0.99 | S. cerevisiae deletion strains, locus YPL055C, strain LGE1, active compounds read low 1.03 | [6] 1.01 | S. cerevisiae deletion strains, locus YPR119W, strain clb2, active compounds read low 0.985 | S. cerevisiae deletion strains, locus YPR141C, strain kar3, active compounds read low 0.987 | S. cerevisiae deletion strains, locus YPR163C, strain tif3, active compounds read low 0.986 | S. cerevisiae deletion strains, locus YPR167C, strain met16, active compounds read low 0.985 | S. cerevisiae deletion strains, strain wtn01, active compounds read low 0.987 | S. cerevisiae strains, strain wild type, active compounds read low 1.02
